# Assay results as given in PMC10726135, “HNF4α isoforms regulate the circadian balance between carbohydrate and lipid metabolism in the liver”.
# Over roughly 18,000 sequences, “log2 normalized intensity” has its median near 0.39; the highest 2% begin near 6.6. The list comes from a sample in which the highest values are over-represented; it also holds similar and randomly drawn sequences.
# Molecular target: T1, HNF4alpha2 (COS-7 nuclear extract) (Homo sapiens, UniProt P41235 1-474)
# T1 sequence: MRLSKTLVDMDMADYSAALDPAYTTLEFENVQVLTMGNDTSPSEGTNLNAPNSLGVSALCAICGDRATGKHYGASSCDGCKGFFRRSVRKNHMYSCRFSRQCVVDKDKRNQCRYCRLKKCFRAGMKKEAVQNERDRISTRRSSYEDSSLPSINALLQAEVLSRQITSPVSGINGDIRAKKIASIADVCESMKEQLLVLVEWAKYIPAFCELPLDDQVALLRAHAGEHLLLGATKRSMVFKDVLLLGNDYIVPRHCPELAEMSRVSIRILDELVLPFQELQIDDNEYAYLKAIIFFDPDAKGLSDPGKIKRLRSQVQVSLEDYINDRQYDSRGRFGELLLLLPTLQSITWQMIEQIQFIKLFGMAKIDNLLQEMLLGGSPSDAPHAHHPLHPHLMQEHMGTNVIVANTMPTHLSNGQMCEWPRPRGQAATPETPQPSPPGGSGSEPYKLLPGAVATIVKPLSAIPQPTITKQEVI
# Experiment: protein-binding microarray; COS-7 nuclear extract on double-stranded Agilent 4x180k PBM; binding buffer, salt, pH and temperature not given in the material; high values mean tight binding
# Conditions: chain copies: 2; label: 3' end of strand 1 on the slide; dsDNA, one strand shown
# Outline: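 Double-stranded oligonucleotides of ~60 nt, representing ~44,000 test sequences in quadruplicate, made up a custom Agilent SurePrint G3 4x180k array. Nuclear extracts from COS-7 cells transiently transfected by CaPO4 with a human HNF4α isoform expression vector were applied, and bound HNF4α was imaged at 2-µm resolution on an Agilent G2565CA scanner. Binding signal refers to the background-corrected, normalized gProcessedSignal output of Agilent software.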
row,Sequence,binding signal
1,GGAAAGAACAGGTCAAAGGTCAGTTTCTTTGCCTAGGGAGATTAGAGTATCGGTCGA,7.28 log2 normalized intensity
2,CTTGGGGTCAAAGTACATCCCCTAAAACATGCCTAGGGAGATTAGAGTATCGGTCGA,5.71 log2 normalized intensity
3,GAGAAGTTGCTCTTTACACCATTGCAAGGAGCCTAGGGAGATTAGAGTATCGGTCGA,-0.941 log2 normalized intensity
4,TGCCTCCTTCAAGGATTAGCAGATAAATCTGCCTAGGGAGATTAGAGTATCGGTCGA,-0.904 log2 normalized intensity
5,CTTTTGGTATGCAAGGCATGGTGCTTCGCAGCCTAGGGAGATTAGAGTATCGGTCGA,1.26 log2 normalized intensity
6,AAGACAGGGGCTATTTCTGACCTTTGCACCGCCTAGGGAGATTAGAGTATCGGTCGA,9.65 log2 normalized intensity
7,TAAGAGCTATCAATGACCCATGTTTGCCCTGCCTAGGGAGATTAGAGTATCGGTCGA,3 log2 normalized intensity
8,TCCTATTCGGTGCTGACCTTTGTTCACATTGCCTAGGGAGATTAGAGTATCGGTCGA,5.89 log2 normalized intensity
9,GACCTGTCTTCCTGGTGACCTTTGTTTGGTGCCTAGGGAGATTAGAGTATCGGTCGA,4.94 log2 normalized intensity
10,GTGTGCAATTAGAGCAAAGGTTACTGCAGAGCCTAGGGAGATTAGAGTATCGGTCGA,2.62 log2 normalized intensity
11,CAGAGCTGTCGTCCCAGGGCAAAGGTCACCGCCTAGGGAGATTAGAGTATCGGTCGA,7.59 log2 normalized intensity
12,AGCAATTCAAATTCTTTGCCATGACCTTTGGCCTAGGGAGATTAGAGTATCGGTCGA,5.51 log2 normalized intensity
13,CCTTTGCACCAGAGATAATATGCTTACTTAGCCTAGGGAGATTAGAGTATCGGTCGA,0.0286 log2 normalized intensity
14,ACCTTTGACCTGGTACTATGACCTTTCACCGCCTAGGGAGATTAGAGTATCGGTCGA,7.01 log2 normalized intensity
15,AAAGGGACTCATCTCCAAACGAGACTTTGGGCCTAGGGAGATTAGAGTATCGGTCGA,1.6 log2 normalized intensity
16,TAAGATTCTGGTCAAAGGTCAATGAAGCTCGCCTAGGGAGATTAGAGTATCGGTCGA,5.93 log2 normalized intensity
17,TGGACTTTGCACTAAAAGCCATGAGAAGGTGCCTAGGGAGATTAGAGTATCGGTCGA,4.84 log2 normalized intensity
18,TAATTGCCCTTTGCCCTTTGCCCAACCCTCGCCTAGGGAGATTAGAGTATCGGTCGA,7.02 log2 normalized intensity
19,TTGCCATGACCTTTGAAGCCCAGAACACTCGCCTAGGGAGATTAGAGTATCGGTCGA,3.59 log2 normalized intensity
20,GGGCACCGCCTCCACACCCCAGCCTGCCCTGCCTAGGGAGATTAGAGTATCGGTCGA,3.1 log2 normalized intensity
21,AAGTTGGAATTTGGGTGATCCTGGTAGCAGGCCTAGGGAGATTAGAGTATCGGTCGA,0.0957 log2 normalized intensity
22,CCCCACCCCCACTGCCTGACCCCAAGTAATGCCTAGGGAGATTAGAGTATCGGTCGA,6.98 log2 normalized intensity

row,Sequence,binding signal
1,GGGAGGAGGGCAACCTTTGAACTGGGTCTTGCCTAGGGAGATTAGAGTATCGGTCGA,4.09 log2 normalized intensity
2,GGTGAGGGTGAGGGTGAGGGTTAGGGGTTAGCCTAGGGAGATTAGAGTATCGGTCGA,-0.0851 log2 normalized intensity
3,AATATTCTGGCTTCTCGTGAGTATTTTTTCGCCTAGGGAGATTAGAGTATCGGTCGA,0.954 log2 normalized intensity
4,CCGCGGCGGGCCCTCGACCTTTGCCCTCCAGCCTAGGGAGATTAGAGTATCGGTCGA,9.87 log2 normalized intensity
5,CTTGGACTTTAACCTTTAGATTACTAGGAAGCCTAGGGAGATTAGAGTATCGGTCGA,6.18 log2 normalized intensity
6,TTAGCTATTTGACCTTCGGCCTCAATTATAGCCTAGGGAGATTAGAGTATCGGTCGA,6.43 log2 normalized intensity
7,GTGGTCCTAAAATTGACCTTTGATCACTCAGCCTAGGGAGATTAGAGTATCGGTCGA,9.68 log2 normalized intensity
8,GACATAACACAGGTGACCTTTGCTCCGGTTGCCTAGGGAGATTAGAGTATCGGTCGA,7.4 log2 normalized intensity
9,TTTTTTCAAGTGTTAGCTGTTTCCAAATATGCCTAGGGAGATTAGAGTATCGGTCGA,1.42 log2 normalized intensity
10,AATCGACCTTTAGCACCGTAAGAGAGTATTGCCTAGGGAGATTAGAGTATCGGTCGA,3.82 log2 normalized intensity
11,ATTACATATTAACCTTTGCCCCAGCTGTCAGCCTAGGGAGATTAGAGTATCGGTCGA,5.74 log2 normalized intensity
12,TTGGACTTTGACCTCCAAAATTATAAGTCAGCCTAGGGAGATTAGAGTATCGGTCGA,8.25 log2 normalized intensity
13,TTCAAAGGACAGACTTTGGACCTGGCCCTCGCCTAGGGAGATTAGAGTATCGGTCGA,5.66 log2 normalized intensity
14,ACCGGCAGAGAGAAGCCACTGCGACCTTTGGCCTAGGGAGATTAGAGTATCGGTCGA,4.92 log2 normalized intensity
15,CCATAGCGAAGCCGGCGGCGGAATGCTTGTGCCTAGGGAGATTAGAGTATCGGTCGA,-0.837 log2 normalized intensity
16,TCAGGCACAGCTCGACCTTTGACCTTCGGCGCCTAGGGAGATTAGAGTATCGGTCGA,10.2 log2 normalized intensity
17,CCTTTTTTGAAGGTTAAAGTCCATTTTTGAGCCTAGGGAGATTAGAGTATCGGTCGA,6.53 log2 normalized intensity
18,AGTGTAAATATTTGAGGACACAAAGTGGACGCCTAGGGAGATTAGAGTATCGGTCGA,2.09 log2 normalized intensity
19,TACATTGGACAACTGTACTTTGGACTGGGGGCCTAGGGAGATTAGAGTATCGGTCGA,5.99 log2 normalized intensity
20,CCACTGGTGTAAGCTCTGGAGTCCAAAGGTGCCTAGGGAGATTAGAGTATCGGTCGA,3.79 log2 normalized intensity
21,GGTGAACTTTGAGACTATCCTTGGACCGCAGCCTAGGGAGATTAGAGTATCGGTCGA,2.51 log2 normalized intensity
22,GATGGAGATCATCCTGCAGTTCCTGATCTTGCCTAGGGAGATTAGAGTATCGGTCGA,-0.826 log2 normalized intensity

row,Sequence,binding signal
1,ATAGGAGGATTTTATTCAGGTGGCCACTGGGCCTAGGGAGATTAGAGTATCGGTCGA,1.03 log2 normalized intensity
2,TAGACCAGCCAATTCTACTGGAAGTAGGTAGCCTAGGGAGATTAGAGTATCGGTCGA,0.854 log2 normalized intensity
3,GAATTTGGACTTTGCACTAAAAGCCATGAGGCCTAGGGAGATTAGAGTATCGGTCGA,5.86 log2 normalized intensity
4,TCGAATGGTATGCTAGAGTACTTGGACTTTGCCTAGGGAGATTAGAGTATCGGTCGA,6.9 log2 normalized intensity
5,TCTGACCTCTTTCAAGCCTGAACAAACATGGCCTAGGGAGATTAGAGTATCGGTCGA,0.93 log2 normalized intensity
6,CGCCCCCCAGCGGAAGTCCAGTGGTGTCTTGCCTAGGGAGATTAGAGTATCGGTCGA,3.33 log2 normalized intensity
7,GGACTTTGGGCTGTGTTTTGCCCCTGCAGAGCCTAGGGAGATTAGAGTATCGGTCGA,3.66 log2 normalized intensity
8,GCAAAGGTCAGCTCATTCCCTAGGGCTCGGGCCTAGGGAGATTAGAGTATCGGTCGA,-0.876 log2 normalized intensity
9,ATGACCTTTGACTGAGATGGGAGCAGTGCTGCCTAGGGAGATTAGAGTATCGGTCGA,2.23 log2 normalized intensity
10,TATACAAGAAAGAAAGAATGTTTGCTTCTGGCCTAGGGAGATTAGAGTATCGGTCGA,-0.716 log2 normalized intensity
11,CTGCCCTTTGGAACCTGCCCTCTGTCCCATGCCTAGGGAGATTAGAGTATCGGTCGA,4.15 log2 normalized intensity
12,CATGTTAATTTAAATAACAAGGATAGCGTCGCCTAGGGAGATTAGAGTATCGGTCGA,-0.878 log2 normalized intensity
13,TCCTCTTATCTTCAGGTTTGCTAATATCTGGCCTAGGGAGATTAGAGTATCGGTCGA,1.35 log2 normalized intensity
14,GACATGCAGTATGGGGACTTTGGACTCCTGGCCTAGGGAGATTAGAGTATCGGTCGA,7.53 log2 normalized intensity
15,TCTTAGGAAAGAACAGGTCAAAGGTCAGTTGCCTAGGGAGATTAGAGTATCGGTCGA,9.13 log2 normalized intensity
16,TGTTACTTATAAATAATCTCAACCATACAAGCCTAGGGAGATTAGAGTATCGGTCGA,-0.991 log2 normalized intensity
17,GATACAACGGTTCAAAGGACAGACTTTGGAGCCTAGGGAGATTAGAGTATCGGTCGA,3.39 log2 normalized intensity
18,TTGGTCTGCTGAGTCTCATGATTAGATTGAGCCTAGGGAGATTAGAGTATCGGTCGA,0.746 log2 normalized intensity
19,ACAAAAACTGTTTCTATGTGACCTTCACCCGCCTAGGGAGATTAGAGTATCGGTCGA,5.26 log2 normalized intensity
20,CTACTACTTGACCTTTGAAACATATCCAGAGCCTAGGGAGATTAGAGTATCGGTCGA,5.48 log2 normalized intensity
21,TCTTTCAGTGTTGACCTTTGAACATTTCTTGCCTAGGGAGATTAGAGTATCGGTCGA,8.04 log2 normalized intensity
22,CCTTTGAGGAGGCCTTTCCTGACCCCTCCTGCCTAGGGAGATTAGAGTATCGGTCGA,4.34 log2 normalized intensity

row,Sequence,binding signal
1,TCAGAGCAGGTGAACGACTTGACAAAGGTCGCCTAGGGAGATTAGAGTATCGGTCGA,3.22 log2 normalized intensity
2,CTCAGTCATACCACATGGATGGATTCAGATGCCTAGGGAGATTAGAGTATCGGTCGA,0.259 log2 normalized intensity
3,TGGGTTCAAAGGTCAGAAAAAGCTGACGCCGCCTAGGGAGATTAGAGTATCGGTCGA,6.84 log2 normalized intensity
4,GCCATCTGGTGGACTTTGCTCTGCTCATTTGCCTAGGGAGATTAGAGTATCGGTCGA,6.26 log2 normalized intensity
5,AGAGAGTTCTATGGGATGACCTTTGAGCAAGCCTAGGGAGATTAGAGTATCGGTCGA,6.93 log2 normalized intensity
6,TTAGAGAAAGGGTCAAAGGTTAAGCCATTGGCCTAGGGAGATTAGAGTATCGGTCGA,5.92 log2 normalized intensity
7,AGATATCAGAAATGCATGAGTGACCTTTATGCCTAGGGAGATTAGAGTATCGGTCGA,4.97 log2 normalized intensity
8,GCCTCTTTATCTCCTCCCCTTGAGACTTTAGCCTAGGGAGATTAGAGTATCGGTCGA,2.85 log2 normalized intensity
9,TGCTTGGAATGCTATTTGCATTGACACAACGCCTAGGGAGATTAGAGTATCGGTCGA,0.296 log2 normalized intensity
10,AAGAGACTTTGCCCTTTTTTTCTCTCCCCTGCCTAGGGAGATTAGAGTATCGGTCGA,3.42 log2 normalized intensity
11,TCCCCACTTATTACCGGTGTGACTTTGGTTGCCTAGGGAGATTAGAGTATCGGTCGA,2.1 log2 normalized intensity
12,CCGCAGTGGGAGAGCAAGGGTCAAGGGTCAGCCTAGGGAGATTAGAGTATCGGTCGA,6.65 log2 normalized intensity
13,ACACACACATTGCAGTATGCCCCCCCACCCGCCTAGGGAGATTAGAGTATCGGTCGA,6.13 log2 normalized intensity
14,CTATGGAACATGGACTTTGAACCTCTCTTCGCCTAGGGAGATTAGAGTATCGGTCGA,8.15 log2 normalized intensity
15,ATGTGGTCCTAAGACTAACCTTTGACCATCGCCTAGGGAGATTAGAGTATCGGTCGA,7.45 log2 normalized intensity
16,CAAGAATACGGATTCTTAAGGGCAAAGGTTGCCTAGGGAGATTAGAGTATCGGTCGA,5.88 log2 normalized intensity
17,GCTGAGGAATTTGGACTTCAGCCCAGGCTGGCCTAGGGAGATTAGAGTATCGGTCGA,3.66 log2 normalized intensity
18,CAACCAAGTCCATCTGTATTGCCTCCTTTGGCCTAGGGAGATTAGAGTATCGGTCGA,1.08 log2 normalized intensity
19,TGGATGGGGGAGGGGACTTCGCTGGAGGTGGCCTAGGGAGATTAGAGTATCGGTCGA,-0.382 log2 normalized intensity
